Assay results as given in PubChem BioAssay (EPA / NIEHS).
“And” between values parts separate entries of the source, which are not always exact repeats. Equal values may be shown once. Inconclusive results are not listed. A structure can be active in one record and inactive in another. The source made the active and inactive calls. How the source made its calls: active means hit-call score of the fitted dose curve at least 0.9, where 1 is the maximum; inconclusive means response in the unintended direction; inactive means score below 0.9.

Experiments:
[1] = biological target: guinea pig Leukotriene D4 Receptor (LTD4), CYSLTR1 (gene 100135514) (UniProt Q2NNR5); assay: NVS_GPCR_gLTD4: NovaScreen (NVS) G Protein-Coupled Receptor Assay for guinea pig Leukotriene D4 Receptor (LTD4) (AID 2283248)
Method in brief: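 Guinea pig lung membrane preparation; bound radioligand measured by filter scintillation after 1 h, loss of signal versus DMSO marking displacement. Compounds tested at 25 uM in duplicate, hits retested to max 50 uM.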

[2] = biological target: human Adrenergic, Beta 1 Receptor (Adrb1), ADRB1 (gene 153) (UniProt P08588); assay: NVS_GPCR_hAdrb1: NovaScreen (NVS) G Protein-Coupled Receptor Assay for human Adrenergic, Beta 1 Receptor (Adrb1) (AID 2283258)
Method in brief: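 Membranes/protein extracted from human neuroepithelioma cells, radioligand competition binding read by filtration and scintillation 2 h post-dose. Single 25 uM duplicate screen, then concentration-response follow-up; DMSO as negative control.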

[3] = biological target: human Adrenergic, Alpha 2c Receptor (Adra2C), ADRA2C (gene 152) (UniProt P18825); assay: NVS_GPCR_hAdra2C: NovaScreen (NVS) G Protein-Coupled Receptor Assay for human Adrenergic, Alpha 2c Receptor (Adra2C) (AID 2283259)
Method in brief: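 Screened first in duplicate at 25 uM, with actives then run as concentration series. Membranes from Sf9 cells were exposed for 1 h, and displacement of radioligand was counted after filtration, using DMSO as baseline.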

[4] = biological target: human Serotonin, 5-Hydroxytryptamine Receptor 2A (5HT2A), HTR2A (gene 3356) (UniProt P28223); assay: NVS_GPCR_h5HT2A: NovaScreen (NVS) G Protein-Coupled Receptor Assay for human Serotonin, 5-Hydroxytryptamine Receptor 2A (5HT2A) (AID 2283249)
Method in brief: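 Radioligand displacement on human cortex tissue extract, counted by filtration and scintillation 1.5 h post-dosing. Initial single-concentration screen at 25 uM in duplicate, concentration series in follow-up; DMSO as baseline.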

[5] = biological target: guinea pig Opioid, Kappa 1 Receptor (OpiateK), OPRK1 (gene 100135587) (UniProt P41144); assay: NVS_GPCR_gOpiateK: NovaScreen (NVS) G Protein-Coupled Receptor Assay for guinea pig Opioid, Kappa 1 Receptor (OpiateK) (AID 2283252);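 further: radioligand displacement from kappa opioid receptor in guinea pig cerebellar membranes; active means reduced radioligand binding relative to DMSO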
Method in brief: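 Cell-free tissue prep: guinea pig cerebellar membranes, radioligand displacement, 2 h incubation. Readout: filtration plus scintillation counting. Primary single-point 25 uM duplicate; actives retested in concentration series; DMSO negative control.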

[6] = biological target: human Serotonin, 5-Hydroxytryptamine Receptor 6 (5HT6), HTR6 (gene 3362) (UniProt P50406); assay: NVS_GPCR_h5HT6: NovaScreen (NVS) G Protein-Coupled Receptor Assay for human Serotonin, 5-Hydroxytryptamine Receptor 6 (5HT6) (AID 2283253)
Method in brief: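 Filter scintillation counting of radioligand displacement from HEK293-expressed 5HT6, 1 hour post-dose, with loss of signal relative to DMSO. Single 25 uM duplicates first, with concentration series for confirmation.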

[7] = biological target: human Adenosine A1 Receptor (AdoRA1), ADORA1 (gene 134) (UniProt P30542); assay: NVS_GPCR_hAdoRA1: NovaScreen (NVS) G Protein-Coupled Receptor Assay for human Adenosine A1 Receptor (AdoRA1) (AID 2283254)
Method in brief: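 Hum. cortical membranes + radioligand, cmpd 1 h; filtration, scintillation count. Readout = decrease vs DMSO. Primary 25 uM dup; hits → conc. series.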

[8] = biological target: Beta-2 adrenergic receptor (Homo sapiens) (UniProt P07550); assay: NVS_GPCR_hAdrb2: NovaScreen (NVS) G Protein-Coupled Receptor Assay for human Adrenergic, Beta 2 Receptor (Adrb2) (AID 2283261)
Method in brief: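 Compounds screened in duplicate at 25 uM, then actives in concentration series. Human beta-2 receptor from CHO material, cell-free; radioligand displacement after 1 h measured by filtration and scintillation against DMSO baseline.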

[9] = biological target: human Adenosine A2a Receptor (AdoRA2a), ADORA2A (gene 135) (UniProt P29274); assay: NVS_GPCR_hAdoRA2a: NovaScreen (NVS) G Protein-Coupled Receptor Assay for human Adenosine A2a Receptor (AdoRA2a) (AID 2283256)
Method in brief: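 Compounds screened in duplicate at 25 uM, with actives followed up in concentration series, for displacement of a radioligand from HEK293-derived receptor protein. Bound counts read by filter scintillation at 1.5 hours, DMSO as baseline.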

[10] = biological target: bovine Dopamine Receptor (DR), Non-selective Binding, DRD1 (gene 281125) (UniProt Q95136); assay: NVS_GPCR_bDR_NonSelective: NovaScreen (NVS) G Protein-Coupled Receptor Assay for bovine Dopamine Receptor (DR), Non-selective Binding (AID 2283241)
Method in brief: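 Filter-based radioligand binding with bovine striatal membrane, incubated 1 h; DMSO as negative baseline. Initial duplicate single-point test at 25 uM preceded concentration series for actives.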

[11] = biological target: rat Monoamine Oxidase, MAO-B, Peripheral (MAOBP), Maob (gene 25750) (UniProt P19643); assay: NVS_ENZ_rMAOBP: NovaScreen (NVS) Enzymatic Assay for rat Monoamine Oxidase, MAO-B, Peripheral (MAOBP) (AID 2283242)
Experimental: NVS_ENZ_rMAOBP is a biochemical, single-readout assay that uses extracted gene-proteins from Rat brain in a tissue-based cell-free assay. Measurements were taken 1.17 hours after chemical dosing in a 96-well plate.NVS_ENZ_rMAOBP is one of one assay component(s) measured or calculated from the NVS_ENZ_rMAOBP assay. It is designed to make measurements of enzyme activity, a form of enzyme reporter, as detected with scintillation counting signals by Lysate-based radiodetection technology.Data from the assay component NVS_ENZ_rMAOBP was analyzed into 1 assay endpoint. This assay endpoint, NVS_ENZ_rMAOBP, was analyzed in the positive analysis fitting direction relative to DMSO as the negative control and baseline of activity. Using a type of enzyme reporter, loss-of-signal activity can be used to understand changes in the enzymatic activity as they relate to the gene Maob. Furthermore, this assay endpoint can be referred to as a primary readout, because this assay has produced multiple assay endpoints where this one serves a enzymatic activity function. To generalize the intended target to other relatable targets, this assay endpoint is annotated to the oxidoreductase intended target family, where the subfamily is monoamine oxidase.
Binding assays used specific radioligands (tritiated, iodinated) with non-radioactive competitive displacement ligands in agonist or antagonist protocols (as indicated) and various reference compounds and inhibitors to titrate specific binding to receptors and transporters. Most enzyme assays (CYPs, kinases, phosphatases, proteases, HDACs) used recombinant protein and specific substrates (fluorescence mostly, some colorimetric and radioactive) and inhibitors, followed by a biochemical separation of substrate and product. All assays for the biochemical HTS were initially run in duplicate at a single concentration (10 uM for CYP450 assays and 25 uM for all others). Assay-chemical combinations meeting a pre-defined threshold (e.g., 30% inhibition and other criteria defined below) were then run in singleton concentration-response format with maximum concentration of 20 uM for CYPs and 50 uM for all others. Each assay was run with positive and negative controls, and concurrent controls on every plate. The follow-up (secondary) screen tested active chemical-pairs in concentration series, as well as a few additional assays not tested in the primary screen, some selected negative inactives, and several cases re-run in the concentration series for confirmatory purposes.

[12] = biological target: Adenosine receptor A1 (Bos taurus) (UniProt P28190); assay: NVS_GPCR_bAdoR_NonSelective: NovaScreen (NVS) G Protein-Coupled Receptor Assay for bovine Adenosine Receptor (AdoR), Non-selective Binding (AID 2283244)
Method in brief: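 Cell-free binding with membranes from bovine striatum: radioligand displaced by test chemical, read after 1 h by filtration and scintillation. Single-point 25 uM duplicate primary, 50 uM top concentration in follow-up curves, DMSO baseline.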

[13] = NVS_GPCR_bNPY_NonSelective: NovaScreen (NVS) G Protein-Coupled Receptor Assay for bovine Neuropeptide Y (NPY) Receptor, Non-selective Binding (AID 2283245)
Method in brief: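 Displacement of radioligand from bovine hippocampal membrane receptors, read by filtration and scintillation counting after 1 hour. Concentration-response to a top of 50 uM followed a 25 uM duplicate primary screen. Loss of signal versus DMSO.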

[14] = test system: guinea pig Muscarinic, Peripheral (Mperiperal) Receptor, Non-selective Binding, gene 100379235; assay: NVS_GPCR_gMPeripheral_NonSelective: NovaScreen (NVS) G Protein-Coupled Receptor Assay for guinea pig Muscarinic, Peripheral (Mperiperal) Receptor, Non-selective Binding (AID 2283250)
Method in brief: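 Screened in duplicate at 25 uM, hits retested in concentration series to 50 uM max, using bladder membrane radioligand displacement from guinea pig. Filtration and scintillation counting 1 h post-dose, fitted relative to DMSO.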

[15] = biological target: human Serotonin, 5-Hydroxytryptamine Receptor 7 (5HT7), HTR7 (gene 3363) (UniProt P34969); assay: NVS_GPCR_h5HT7: NovaScreen (NVS) G Protein-Coupled Receptor Assay for human Serotonin, 5-Hydroxytryptamine Receptor 7 (5HT7) (AID 2283255);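 further: hits reduce specific radioligand binding relative to DMSO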
Method in brief: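 Filter-bound radioactivity counted after 1 h, with loss of specific radioligand binding fitted against DMSO. Membrane protein came from CHO cells expressing human 5HT7. Chemicals were tested first at 25 uM in duplicate, then in concentration series if active.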

[16] = test system: bovine Histamine 1 Receptor (H1), gene 281231; assay: NVS_GPCR_bH1: NovaScreen (NVS) G Protein-Coupled Receptor Assay for bovine Histamine 1 Receptor (H1) (AID 2283246)
Method in brief: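 Hits from a 25 uM duplicate primary screen were retested in concentration series (top 50 uM); binding measured as scintillation-counted displacement of radioligand from bovine cerebellar membranes after 1 h, normalised to DMSO.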

[17] = test system: bovine Angiotensin II Receptor Type 2 (AT2), gene 407157; assay: NVS_GPCR_bAT2: NovaScreen (NVS) G Protein-Coupled Receptor Assay for bovine Angiotensin II Receptor Type 2 (AT2) (AID 2283240)
Method in brief: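 Radioligand displacement on bovine cerebellar membranes, 1 hour incubation, filter-based scintillation counting; loss of signal vs DMSO. Duplicate single-point screen at 25 uM, then concentration-response to 50 uM maximum.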

[18] = test system: guinea pig Leukotriene B4 Receptor (LTB4), gene 100379538; assay: NVS_GPCR_gLTB4: NovaScreen (NVS) G Protein-Coupled Receptor Assay for guinea pig Leukotriene B4 Receptor (LTB4) (AID 2283247)
Method in brief: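 Membranes from guinea pig spleen incubated 2 h with radioligand and compound; bound counts measured by filtration and scintillation. Screened first at 25 uM in duplicate, then actives titrated to a 50 uM top concentration relative to DMSO.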

Sequence of human Adrenergic, Beta 1 Receptor (Adrb1), ADRB1 (gene 153) (P08588 whole entry, looked up): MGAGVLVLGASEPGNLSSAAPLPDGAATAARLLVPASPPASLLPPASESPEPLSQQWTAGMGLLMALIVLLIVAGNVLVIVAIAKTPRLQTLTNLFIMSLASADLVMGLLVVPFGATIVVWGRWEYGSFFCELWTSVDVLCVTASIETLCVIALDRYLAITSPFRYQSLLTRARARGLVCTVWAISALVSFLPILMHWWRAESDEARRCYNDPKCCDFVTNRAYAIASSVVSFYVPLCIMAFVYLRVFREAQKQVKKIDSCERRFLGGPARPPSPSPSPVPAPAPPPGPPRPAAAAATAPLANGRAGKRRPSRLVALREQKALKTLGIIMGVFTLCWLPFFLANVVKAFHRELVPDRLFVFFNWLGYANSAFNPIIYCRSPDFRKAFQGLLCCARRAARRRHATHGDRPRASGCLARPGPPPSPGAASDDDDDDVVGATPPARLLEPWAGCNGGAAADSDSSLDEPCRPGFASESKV
Sequence of guinea pig Opioid, Kappa 1 Receptor (OpiateK), OPRK1 (gene 100135587) (P41144 whole entry, looked up): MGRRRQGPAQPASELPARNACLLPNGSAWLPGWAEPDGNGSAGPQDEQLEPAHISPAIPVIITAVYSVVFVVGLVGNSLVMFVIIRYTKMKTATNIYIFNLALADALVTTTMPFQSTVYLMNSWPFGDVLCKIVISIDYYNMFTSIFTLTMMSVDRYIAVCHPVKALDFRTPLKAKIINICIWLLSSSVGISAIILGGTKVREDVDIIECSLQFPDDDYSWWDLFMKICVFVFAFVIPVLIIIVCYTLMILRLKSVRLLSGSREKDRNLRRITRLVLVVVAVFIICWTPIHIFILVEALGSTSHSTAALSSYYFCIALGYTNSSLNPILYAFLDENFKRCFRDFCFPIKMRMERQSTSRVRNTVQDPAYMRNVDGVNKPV
Sequence of human Adenosine A1 Receptor (AdoRA1), ADORA1 (gene 134) (P30542 whole entry, looked up): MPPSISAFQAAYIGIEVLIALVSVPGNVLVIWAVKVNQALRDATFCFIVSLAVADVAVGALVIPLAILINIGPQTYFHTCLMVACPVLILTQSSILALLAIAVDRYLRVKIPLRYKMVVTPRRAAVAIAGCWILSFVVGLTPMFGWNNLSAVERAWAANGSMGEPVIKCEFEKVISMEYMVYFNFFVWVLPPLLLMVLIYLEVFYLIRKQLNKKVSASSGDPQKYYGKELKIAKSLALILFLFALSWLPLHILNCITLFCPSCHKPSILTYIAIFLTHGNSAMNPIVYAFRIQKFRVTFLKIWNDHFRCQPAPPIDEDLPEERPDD
Sequence of human Serotonin, 5-Hydroxytryptamine Receptor 7 (5HT7), HTR7 (gene 3363) (P34969 whole entry, looked up): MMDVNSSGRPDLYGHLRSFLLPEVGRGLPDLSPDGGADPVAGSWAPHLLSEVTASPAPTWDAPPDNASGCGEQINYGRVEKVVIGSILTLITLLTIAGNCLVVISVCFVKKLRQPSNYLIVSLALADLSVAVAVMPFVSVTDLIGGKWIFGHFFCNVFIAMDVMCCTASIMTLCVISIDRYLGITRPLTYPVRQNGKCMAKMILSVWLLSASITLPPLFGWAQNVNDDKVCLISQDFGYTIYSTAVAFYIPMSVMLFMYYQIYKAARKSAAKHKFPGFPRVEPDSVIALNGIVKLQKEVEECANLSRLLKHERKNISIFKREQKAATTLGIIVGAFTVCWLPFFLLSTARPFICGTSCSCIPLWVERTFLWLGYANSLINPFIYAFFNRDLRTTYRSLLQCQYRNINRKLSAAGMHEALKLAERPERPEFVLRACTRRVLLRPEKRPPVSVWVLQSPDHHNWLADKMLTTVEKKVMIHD
Sequence of guinea pig Leukotriene D4 Receptor (LTD4), CYSLTR1 (gene 100135514) (Q2NNR5 whole entry, looked up): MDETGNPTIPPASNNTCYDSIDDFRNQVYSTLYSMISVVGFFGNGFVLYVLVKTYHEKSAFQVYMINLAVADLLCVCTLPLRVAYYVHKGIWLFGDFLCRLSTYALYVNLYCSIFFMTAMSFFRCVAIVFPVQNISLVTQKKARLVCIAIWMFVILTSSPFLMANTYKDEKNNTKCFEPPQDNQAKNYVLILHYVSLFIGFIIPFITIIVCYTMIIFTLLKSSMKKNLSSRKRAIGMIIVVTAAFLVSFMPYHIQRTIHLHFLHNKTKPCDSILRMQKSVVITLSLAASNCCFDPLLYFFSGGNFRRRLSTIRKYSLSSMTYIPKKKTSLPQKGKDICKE
Sequence of rat Monoamine Oxidase, MAO-B, Peripheral (MAOBP), Maob (gene 25750) (P19643 whole entry, looked up): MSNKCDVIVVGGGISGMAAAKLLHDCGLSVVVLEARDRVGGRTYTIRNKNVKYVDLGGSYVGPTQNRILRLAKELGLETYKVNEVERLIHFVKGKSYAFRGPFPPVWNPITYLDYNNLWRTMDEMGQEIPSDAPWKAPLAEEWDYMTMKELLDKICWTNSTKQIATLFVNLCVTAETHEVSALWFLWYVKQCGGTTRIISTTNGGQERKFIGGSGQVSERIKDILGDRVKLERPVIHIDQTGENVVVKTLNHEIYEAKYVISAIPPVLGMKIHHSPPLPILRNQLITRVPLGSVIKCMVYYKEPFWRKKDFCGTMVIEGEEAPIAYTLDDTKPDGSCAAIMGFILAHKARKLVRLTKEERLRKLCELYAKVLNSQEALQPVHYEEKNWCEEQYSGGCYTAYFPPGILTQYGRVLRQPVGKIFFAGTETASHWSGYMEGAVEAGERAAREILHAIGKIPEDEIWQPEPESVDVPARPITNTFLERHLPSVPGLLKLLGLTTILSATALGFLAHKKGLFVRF
Sequence of Adenosine receptor A1 (Bos taurus) (P28190 whole entry, looked up): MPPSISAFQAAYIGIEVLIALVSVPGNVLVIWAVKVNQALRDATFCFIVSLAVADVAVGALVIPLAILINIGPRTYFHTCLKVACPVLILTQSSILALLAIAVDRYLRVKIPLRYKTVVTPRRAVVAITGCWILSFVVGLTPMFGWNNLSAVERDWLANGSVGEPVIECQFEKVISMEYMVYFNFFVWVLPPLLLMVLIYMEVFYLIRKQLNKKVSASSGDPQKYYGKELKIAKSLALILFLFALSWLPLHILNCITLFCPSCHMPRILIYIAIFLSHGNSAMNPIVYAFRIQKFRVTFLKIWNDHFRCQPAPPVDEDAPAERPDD
Sequence of human Adenosine A2a Receptor (AdoRA2a), ADORA2A (gene 135) (P29274 whole entry, looked up): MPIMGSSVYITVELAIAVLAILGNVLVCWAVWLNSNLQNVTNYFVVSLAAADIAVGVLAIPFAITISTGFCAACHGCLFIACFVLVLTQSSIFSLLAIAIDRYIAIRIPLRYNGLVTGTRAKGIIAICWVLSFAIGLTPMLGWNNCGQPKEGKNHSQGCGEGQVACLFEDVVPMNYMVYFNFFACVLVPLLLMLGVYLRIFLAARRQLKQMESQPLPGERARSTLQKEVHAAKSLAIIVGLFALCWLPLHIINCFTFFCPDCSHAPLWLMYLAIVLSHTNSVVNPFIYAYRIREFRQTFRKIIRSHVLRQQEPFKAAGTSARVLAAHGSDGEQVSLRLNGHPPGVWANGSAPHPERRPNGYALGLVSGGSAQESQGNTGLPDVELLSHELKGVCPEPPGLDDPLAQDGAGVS
Sequence of bovine Dopamine Receptor (DR), Non-selective Binding, DRD1 (gene 281125) (Q95136 whole entry, looked up): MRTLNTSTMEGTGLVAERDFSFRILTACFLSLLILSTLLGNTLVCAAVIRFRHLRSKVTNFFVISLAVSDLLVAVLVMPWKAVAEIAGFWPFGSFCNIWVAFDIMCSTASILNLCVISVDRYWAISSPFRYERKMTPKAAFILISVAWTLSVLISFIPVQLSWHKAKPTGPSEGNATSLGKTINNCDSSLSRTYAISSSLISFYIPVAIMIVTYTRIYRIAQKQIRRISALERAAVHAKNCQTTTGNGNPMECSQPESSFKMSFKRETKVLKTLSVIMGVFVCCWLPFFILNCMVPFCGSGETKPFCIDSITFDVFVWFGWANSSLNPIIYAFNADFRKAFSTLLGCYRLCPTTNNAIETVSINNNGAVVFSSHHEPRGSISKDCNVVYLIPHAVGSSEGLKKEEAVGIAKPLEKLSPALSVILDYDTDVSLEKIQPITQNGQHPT
Sequence of human Serotonin, 5-Hydroxytryptamine Receptor 6 (5HT6), HTR6 (gene 3362) (P50406 whole entry, looked up): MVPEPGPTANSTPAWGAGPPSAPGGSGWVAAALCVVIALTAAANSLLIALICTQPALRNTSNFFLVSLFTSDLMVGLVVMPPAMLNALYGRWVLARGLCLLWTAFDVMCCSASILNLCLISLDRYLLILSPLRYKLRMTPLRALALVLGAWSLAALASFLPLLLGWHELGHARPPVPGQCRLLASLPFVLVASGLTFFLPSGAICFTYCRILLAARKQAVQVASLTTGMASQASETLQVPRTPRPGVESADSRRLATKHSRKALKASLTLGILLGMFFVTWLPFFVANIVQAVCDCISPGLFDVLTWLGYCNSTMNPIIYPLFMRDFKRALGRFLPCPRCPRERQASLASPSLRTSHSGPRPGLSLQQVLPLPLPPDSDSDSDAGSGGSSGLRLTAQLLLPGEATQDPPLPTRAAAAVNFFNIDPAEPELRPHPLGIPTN
Sequence of human Serotonin, 5-Hydroxytryptamine Receptor 2A (5HT2A), HTR2A (gene 3356) (P28223 whole entry, looked up): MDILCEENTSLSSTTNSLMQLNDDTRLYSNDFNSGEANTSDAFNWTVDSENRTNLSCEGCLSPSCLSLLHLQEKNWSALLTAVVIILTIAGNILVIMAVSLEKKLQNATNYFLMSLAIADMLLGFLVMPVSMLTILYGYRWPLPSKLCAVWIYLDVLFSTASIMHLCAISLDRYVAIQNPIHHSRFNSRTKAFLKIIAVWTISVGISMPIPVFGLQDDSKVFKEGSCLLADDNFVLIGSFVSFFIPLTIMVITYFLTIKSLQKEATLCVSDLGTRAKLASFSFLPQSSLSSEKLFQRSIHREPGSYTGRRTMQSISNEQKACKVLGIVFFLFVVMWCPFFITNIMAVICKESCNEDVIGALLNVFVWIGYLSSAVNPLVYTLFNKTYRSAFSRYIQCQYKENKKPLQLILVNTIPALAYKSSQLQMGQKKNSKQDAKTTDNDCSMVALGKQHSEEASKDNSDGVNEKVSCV

C=CCC1=C(C)C(OC(=O)C2C(C=C(C)C)C2(C)C)CC1=O (stereo not given)
outcome [1]: inactive
outcome [2]: inactive
outcome [3]: inactive

CCNc1nc(Cl)nc(NCC)n1
outcome [4]: inactive

OC(c1ccc(Cl)cc1)(c1cncnc1)c1ccccc1Cl (stereo not given)
AC50 [5]: 9.41 µM (active)
AC50 [6]: 8.03 µM (active)
AC50 [7]: 4.96 µM (active)
outcome [8]: inactive

CCCN(CCC)c1c([N+](=O)[O-])cc(S(N)(=O)=O)cc1[N+](=O)[O-]
AC50 [7]: 6.48 µM (active)
outcome [9]: inactive

CCCCNC(=O)OCC#CI
outcome [10]: inactive
AC50 [11]: 42.4 µM (active)
AC50 [12]: 11.9 µM (active)
outcome [12]: inactive
AC50 [13]: 4.96 µM (active)
outcome [13]: inactive
outcome [14]: inactive
AC50 [5]: 37.9 µM (active) and 40.9 µM (active)
AC50 [7]: 9.47 µM (active) and 15.2 µM (active)

CC1COC(Cn2cncn2)(c2ccc(Oc3ccc(Cl)cc3)cc2Cl)O1 (stereo not given)
outcome [5]: inactive
outcome [15]: inactive

CCCC1COC(Cn2cncn2)(c2ccc(Cl)cc2Cl)O1 (stereo not given)
AC50 [5]: 16.6 µM (active)

CC(C)Oc1cc(-n2nc(C(C)(C)C)oc2=O)c(Cl)cc1Cl
outcome [16]: inactive

CNC(=S)S
outcome [11]: inactive
outcome [16]: inactive

Cc1ccc(-c2c(Cl)nc(C#N)n2S(=O)(=O)N(C)C)cc1
outcome [17]: inactive
AC50 [18]: 1.93 µM (active)
outcome [1]: inactive

C#CCOS(=O)OC1CCCCC1Oc1ccc(C(C)(C)C)cc1 (stereo not given)
outcome [1]: inactive
AC50 [15]: 25 µM (active)
outcome [2]: inactive

CN(C)C(=S)SSC(=S)N(C)C
outcome [11]: inactive
outcome [5]: inactive
AC50 [6]: 5.18 µM (active)
AC50 [15]: 6.92 µM (active)
outcome [2]: inactive

CCCCNC(=O)n1c(NC(=O)OC)nc2ccccc21
outcome [18]: inactive
outcome [7]: inactive

Oc1ccccc1-c1ccccc1
outcome [15]: inactive
outcome [9]: inactive
